Shown are actives, neighbours in structure and some others; about 0.35% of the full set was active somewhere.
Rtt109 Vps75: inhibitors of Candida albicans Rtt109/Vps75 histone acetyltransferase. Q5AAJ8. purified Rtt109/Vps75, ThioGlo CoA-SH fluorescence, 4 h. inhibition, % at 34.9 µM. hit rate 0.16% among 330,000. AID 540336;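 active = inhibition of at least 50% in every replicate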
Target sequence (Q5AAJ8 whole entry, looked up): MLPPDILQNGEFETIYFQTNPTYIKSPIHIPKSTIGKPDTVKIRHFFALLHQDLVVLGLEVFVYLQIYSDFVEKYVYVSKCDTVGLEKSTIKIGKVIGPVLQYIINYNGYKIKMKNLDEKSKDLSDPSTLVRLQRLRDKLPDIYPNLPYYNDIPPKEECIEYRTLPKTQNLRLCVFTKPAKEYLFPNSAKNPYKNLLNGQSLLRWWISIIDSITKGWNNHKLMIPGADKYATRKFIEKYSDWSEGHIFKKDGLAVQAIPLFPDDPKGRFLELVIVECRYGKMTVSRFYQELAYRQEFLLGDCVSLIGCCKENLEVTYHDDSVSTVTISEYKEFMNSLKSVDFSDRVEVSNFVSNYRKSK
ERAP1 inh: blocks human ERAP1 aminopeptidase activity; recombinant ERAP1, Leu-AMC fluorescence, 60 min; hit rate 0.15% among 340,000; inhibition, % at 10.7 µM; Q9NZ08;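 active = mean replicate inhibition of at least 30%, or all replicates individually reaching that 30% level; inactive = mean below 30% and not every replicate reaching it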;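 note: 0% = neutral control wells and 100% = L-leucinethiol positive control wells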
ERp5 inh: blocks human ERp5 reductase activity on insulin. ERp5 insulin aggregation, absorbance 650 nm, 90 min. inhibition, % at 9.99 µM. Q15084. hit rate 0.05% among 350,000;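 active = mean replicate inhibition above about 25%, with every replicate also reaching it, limit read from the data, passing the limit was not always enough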
PvdQ inh: blocks Pseudomonas aeruginosa PvdQ acylase activity. purified PvdQ acylase, fluorescence plate reader. inhibition, % at 10 µM. AID 488965. hit rate 0.063% among 340,000; in the data active = inhibition above about 30%, passing the limit was not always enough;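 note: 0% = vehicle neutral wells and 100% = reference inhibitor wells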
PDI inh: inhibitors of human protein disulfide isomerase; P07237; PDI insulin aggregation turbidity, A650, 90 min; inhibition, % at 10 µM; hit rate 0.052% among 350,000;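 active = mean inhibition across replicates of 30% or more, whatever share of single replicates reach that level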
An asterisk follows results filed as active; ? = inconclusive; . = not tested or not shown.

SMILES	Rtt109 Vps75	ERAP1 inh	ERp5 inh	PvdQ inh	PDI inh
Cc1ccc(S(=O)(=O)NCCC(C)C)cc1[N+](=O)[O-]	2.5	-3.8	-5.4	53.2*	16.4
Cc1ccc(-n2c(SCC(=O)N3CCOCC3)nnc2-c2cccnc2)cc1	5.5	-1.8	0.7	17.7	4.8
COc1cc(N(C)C)ccc1C=c1c2ccccc2n2c1cc(-c1ccccc1)[n+]2C	-1.1	39.7*	3.5	-15.6	?
CC(=O)N(C)C[C@H]1OCc2ccccc2-c2c(n(C)c3ccccc23)C(=O)N([C@H](C)CO)C[C@H]1C	.	-0.9	-4.3	.	.
O=S(=O)(c1ccc(Cl)cc1)N1CCN(c2ncccn2)CC1	64.3*	-0.6	-4.6	8.7	-7.8
CCOC(=O)C(=Cc1cc(=O)c(OC)co1)C(=O)OCC	77.8*	-0.1	-0.2	-6.1	7.3
CC1CCCC/C1=N\NC(=S)NCCc1ccccc1 (centres undefined)	6.7	4.7	-5.7	-11.2	3.7
COc1ccc(N2CCN(C(=O)CSc3nnc(-c4cccnc4)n3-c3ccccc3)CC2)cc1	52.8*	.	.	2.9	5.6
C[n+]1ccccc1C1CCCC/C1=N\NC(N)=S (centres undefined)	39.0	43.5*	5.3	8.0	-1.0
CCS(=O)(=O)Nc1ccc2c(c1)C(=O)N(C)C[C@@H](OC)[C@H](C)CN(C(=O)NC(C)C)[C@@H](C)CO2	.	-2.1	0.8	.	.
C[C@@H]1CCCCO[C@@H](CN(C)C(=O)CCC(F)(F)F)[C@@H](C)CN([C@@H](C)CO)C(=O)c2cc(NC(=O)Nc3ccccc3)ccc2O1	.	-2.4	-0.1	.	.
COc1ccc(Cc2nnc(NC(=O)c3cc(OC)c(OC)c(OC)c3)s2)cc1	54.9*	-2.8	0.9	1.6	1.1
C[N+]12CCCCC1C(COC(=O)c1ccc3c(c1)OCO3)CCC2 (centres undefined)	3.3	30.6*	2.7	-6.2	6.0
CCCCCCCCCn1c2c(c(=N)c3c1CCC3)CCC2	67.9*	.	.	-2.0	-5.2
Nc1ccc(-c2nc3ccccc3s2)cn1	5.7	1.5	0.7	-19.5	7.3
C[C@]12CC[C@@H]3c4ccc(O)cc4CC[C@H]3[C@@H]1CC[C@@H]2OC(=O)CCC(=O)O	4.0	0.4	-0.6	5.8	-9.8
O=C(CCc1nnc(C2(c3ccc(Cl)cc3)CCC2)o1)NCCCn1cccn1	50.4*	1.6	3.8	13.2	-2.1
CCC(=O)Nc1ccc2c(c1)C(=O)N(C)C[C@H](OC)[C@@H](C)CN(C(=O)c1cccnc1)[C@H](C)CO2	.	-2.0	-4.0	.	.
Cc1cc(NC(=O)c2cc([N+](=O)[O-])cc([N+](=O)[O-])c2C)no1	9.8	4.7	-8.3	88.2*	7.4
CCN(CC)CCCNc1nc2cc(OC)c(OC)cc2c2nc(-c3ccccc3)nn12	0.8	.	.	-0.7	-3.1
NC(=O)c1cc([N+](=O)[O-])ccc1NCc1cccc2ccccc12	-1.8	2.1	0.3	-11.5	-1.0
CCS(=O)(=O)N1CC(=O)N2[C@H](CO)[C@@H](c3ccc(C#CC4CC4)cc3)[C@H]2C1	.	3.9	2.8	.	.
Cc1ccc(NC(=O)c2cccc(S(C)(=O)=O)c2)cc1	1.2	1.7	25.5*	0.4	6.5
C/C=C/c1ccc2c(c1)O[C@@H](CN(C)Cc1cccnc1)[C@@H](C)CN([C@H](C)CO)S2(=O)=O	.	-0.9	-0.4	.	.
CCC(=O)Nc1ccc2c(c1)OC[C@@H](C)N(Cc1cncnc1)C[C@@H](C)[C@H](OC)CN(C)C2=O	.	-2.4	2.2	.	.
SMILES	Rtt109 Vps75	ERAP1 inh	ERp5 inh	PvdQ inh	PDI inh
Cc1ccc(NC(=O)OCc2cc(-c3ccccc3)on2)cc1	55.8*	3.9	2.1	0.1	11.3
COc1ccc(CNCc2cccc(Cl)c2)cc1	-6.4	-1.7	4.4	43.0*	-0.2
O=C1CCC(=O)N1c1ccc(-c2nc3ccccc3s2)cc1	52.1*	8.6	4.9	11.1	12.3
C[C@@H]1CN([C@H](C)CO)C(=O)c2cc(-c3cccc(C#N)c3)cnc2O[C@@H]1CN(C)C(=O)C1CCCCC1	.	0.8	4.9	.	.
CC(=O)CC[N+](C)(C)C	-5.9	36.5*	-3.2	-2.6	0.9
COc1ccc(Cc2nnc(NC(=O)c3ccc(OC)c(OC)c3)s2)cc1	-2.2	2.0	1.4	-9.3	-2.2
COc1ccc(/C=C/C(=O)O)cc1S(=O)(=O)NCc1ccco1	50.2*	1.3	3.1	11.1	2.8
CC(=O)Nc1ccc(OCC(=O)NCc2ccccc2)cc1	52.4*	4.4	5.8	2.8	11.2
N#CC1(NC(=O)CSc2nnc(COc3ccccc3F)n2N)CCCCC1	12.0	-1.1	-7.6	3.2	3.1
CCOC(=O)C1CCN(c2nc(N)c3c(N)nc(SCC(=O)O)cc3c2C#N)CC1	68.3*	31.4*	0.2	-9.7	-1.9
COCCN(C(=O)C1CCN(C(=O)c2ccccc2C)CC1)c1c(N)n(CC(C)C)c(=O)[nH]c1=O	9.7	90.7*	-2.2	-0.4	3.5
CCN(C(=O)CSc1nc(C)nc2sc(C)c(C)c12)C1CCS(=O)(=O)C1 (centres undefined)	-0.3	6.7	2.0	1.4	1.0
Cc1c(O)ccc2cc(S(=O)(=O)c3ccccc3)c(=O)oc12	9.6	132.0*	0.9	-16.1	24.3
COc1ccc(C[C@@H]2OC3(C=CC(=O)C=C3)O[C@H]2Cc2ccc(OC)cc2)cc1	-11.6	.	.	-1.9	66.5*
Cc1ccc(S(=O)(=O)N(C)C[C@H]2Oc3ccc(NS(=O)(=O)c4cccs4)cc3C(=O)N([C@H](C)CO)C[C@H]2C)cc1	.	0.9	-16.8	.	.
CCCC#Cc1cnc2c(c1)C(=O)N([C@@H](C)CO)C[C@@H](C)[C@H](CN(C)C(=O)Nc1ccc(OC)cc1)O2	.	2.6	2.4	.	.
CCCN1[C@@H]2Cn3c(ccc(-c4cccnc4)c3=O)[C@H]1[C@@H](C(=O)NCCc1cn(C)cn1)[C@@H]2CO	.	31.2*	-3.6	.	.
CC(C)CC#Cc1ccc2c(c1)O[C@@H](CN(C)C(=O)Nc1ccccc1F)[C@H](C)CN([C@H](C)CO)S2(=O)=O	.	0.5	-1.1	.	.
CCC(C)NC(=O)C1CCN(S(=O)(=O)c2cc([N+](=O)[O-])ccc2Cl)CC1 (centres undefined)	54.1*	.	-6.6	4.3	9.7
CCOC(=O)c1cnc(-c2ccccc2)nc1N	-1.2	-1.1	2.4	77.5*	-0.3
CCCCn1c2c(c(=N)c3c1CCC3)CCC2	5.1	.	.	0.0	-1.4
COc1ccc(S(=O)(=O)Nc2ccc3c(c2)C(=O)N([C@@H](C)CO)C[C@@H](C)[C@@H](CN(C)C)O3)cc1	.	-1.5	.	.	.
COc1ccc2c3c([nH]c2c1)[C@@H](CO)N(C(=O)Nc1cccc(F)c1)CC31CN(S(=O)(=O)c2cccc(C)c2)C1	.	3.8	2.1	.	.
CC[C@]12c3[nH]c4cc(-c5ccco5)ccc4c3CCN1C(=O)[C@@H](CC(=O)NCc1ccc(OC)c(OC)c1)C[C@@H]2C(=O)N1CCN(C(=O)C2CC2)CC1	6.4	0.2	0.6	-18.2	37.0*
Cc1cccc(C(=O)Nc2ccc(NC(=O)c3cccc(C)c3)cc2)c1	.	6.1	2.4	.	4.6
